From the supplement of paper PMC12645437, “Orthogonal IMiD-Degron Pairs Induce Selective Protein Degradation in Cells” (ACS Chemical Biology, 2025)
In all, about 8,300 sequences were measured (“log2 fold change of degron read counts, EGFP-low vs EGFP+ sorted cells (limma voom), compound-induced degradation”: median about -1.1, highest 2% from about 3.2 on). What follows is part of a selection rich in the highest values, with near analogues and random picks from the rest.

T1: CRBN, Q96SW2
T1 chain: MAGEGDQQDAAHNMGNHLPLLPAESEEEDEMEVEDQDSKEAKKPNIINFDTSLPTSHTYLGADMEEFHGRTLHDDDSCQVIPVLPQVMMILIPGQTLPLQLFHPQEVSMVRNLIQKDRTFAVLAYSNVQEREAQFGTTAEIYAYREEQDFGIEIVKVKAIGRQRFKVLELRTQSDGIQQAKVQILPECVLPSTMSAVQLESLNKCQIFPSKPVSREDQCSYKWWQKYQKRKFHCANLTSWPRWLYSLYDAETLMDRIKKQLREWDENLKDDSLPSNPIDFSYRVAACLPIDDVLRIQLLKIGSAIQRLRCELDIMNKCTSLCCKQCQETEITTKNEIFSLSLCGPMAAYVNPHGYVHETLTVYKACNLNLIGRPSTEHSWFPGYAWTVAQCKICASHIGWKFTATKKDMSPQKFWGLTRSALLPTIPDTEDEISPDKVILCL

B1: 46L_47C_49N_50Q_52G_53F_54R_55C_67L_, Q9UKT9 (peptide)
chain: LCCNQCGFRCTQKGNLLRHIKL
B2: 46F_47T_49E_50I_52G_53A_54F_55F_67L_, Q9UKT9 (peptide)
chain: FTCEICGAFFTQKGNLLRHIKL
B3: 46F_47D_49N_50I_52G_53A_54F_55F_67L_, Q9UKT9 (peptide)
chain: FDCNICGAFFTQKGNLLRHIKL
B4: 46L_47D_49E_50I_52G_53F_54E_55C_67L_, Q9UKT9 (peptide)
chain: LDCEICGFECTQKGNLLRHIKL
B5: 46F_47V_49P_50I_52G_53A_54K_55F_67L_, Q9UKT9 (peptide)
chain: FVCPICGAKFTQKGNLLRHIKL
B6: 46F_47C_49P_50I_52G_53A_54K_55F_67L_, Q9UKT9 (peptide)
chain: FCCPICGAKFTQKGNLLRHIKL
B7: 46F_47Q_49P_50I_52G_53A_54K_55F_67L_, Q9UKT9 (peptide)
chain: FQCPICGAKFTQKGNLLRHIKL
B8: 46F_47M_49P_50I_52G_53A_54K_55F_67L_, Q9UKT9 (peptide)
chain: FMCPICGAKFTQKGNLLRHIKL
B9: 46F_47T_49P_50I_52G_53A_54K_55F_67L_, Q9UKT9 (peptide)
chain: FTCPICGAKFTQKGNLLRHIKL
B10: 46F_47A_49P_50I_52G_53A_54K_55F_67L_, Q9UKT9 (peptide)
chain: FACPICGAKFTQKGNLLRHIKL
B11: 46F_47Q_49N_50I_52G_53A_54K_55F_67L_, Q9UKT9 (peptide)
chain: FQCNICGAKFTQKGNLLRHIKL
B12: 46F_47Y_49N_50I_52G_53A_54K_55F_67L_, Q9UKT9 (peptide)
chain: FYCNICGAKFTQKGNLLRHIKL
B13: 46F_47S_49P_50I_52G_53A_54K_55F_67L_, Q9UKT9 (peptide)
chain: FSCPICGAKFTQKGNLLRHIKL
B14: 46F_47M_49N_50I_52G_53A_54K_55F_67L_, Q9UKT9 (peptide)
chain: FMCNICGAKFTQKGNLLRHIKL
B15: 46F_47N_49P_50I_52G_53A_54K_55F_67L_, Q9UKT9 (peptide)
chain: FNCPICGAKFTQKGNLLRHIKL
B16: 46F_47G_49P_50I_52G_53A_54K_55F_67L_, Q9UKT9 (peptide)
chain: FGCPICGAKFTQKGNLLRHIKL
B17: 46F_47W_49N_50V_52G_53A_54P_55F_67L_, Q9UKT9 (peptide)
chain: FWCNVCGAPFTQKGNLLRHIKL
B18: 46F_47N_49N_50Q_52G_53R_54A_55F_67L_, Q9UKT9 (peptide)
chain: FNCNQCGRAFTQKGNLLRHIKL
B19: 46F_47L_49N_50Q_52G_53R_54K_55F_67L_, Q9UKT9 (peptide)
chain: FLCNQCGRKFTQKGNLLRHIKL
B20: 46F_47T_49E_50V_52G_53A_54D_55F_67L_, Q9UKT9 (peptide)
chain: FTCEVCGADFTQKGNLLRHIKL
B21: 46F_47W_49D_50V_52G_53A_54F_55F_67L_, Q9UKT9 (peptide)
chain: FWCDVCGAFFTQKGNLLRHIKL
B22: 46F_47E_49N_50V_52G_53A_54I_55F_67L_, Q9UKT9 (peptide)
chain: FECNVCGAIFTQKGNLLRHIKL
B23: 46F_47V_49E_50Q_52G_53A_54I_55F_67L_, Q9UKT9 (peptide)
chain: FVCEQCGAIFTQKGNLLRHIKL
B24: 46F_47R_49P_50I_52G_53A_54K_55F_67L_, Q9UKT9 (peptide)
chain: FRCPICGAKFTQKGNLLRHIKL
B25: 46F_47H_49P_50I_52G_53A_54K_55F_67L_, Q9UKT9 (peptide)
chain: FHCPICGAKFTQKGNLLRHIKL
B26: 46F_47W_49P_50I_52G_53A_54K_55F_67L_, Q9UKT9 (peptide)
chain: FWCPICGAKFTQKGNLLRHIKL
B27: 46F_47F_49D_50Q_52G_53A_54N_55F_67L_, Q9UKT9 (peptide)
chain: FFCDQCGANFTQKGNLLRHIKL
B28: 46F_47S_49D_50V_52G_53A_54P_55F_67L_, Q9UKT9 (peptide)
chain: FSCDVCGAPFTQKGNLLRHIKL

Target: T1, CRBN, Q96SW2
Test: log2 fold change of degron read counts, EGFP-low vs EGFP+ sorted cells (limma voom), compound-induced degradation; higher = more compound-induced degradation of the degron-EGFP fusion; degrons are variants of IKZF1/3 zinc finger 2; compound dose not given here
Conditions: Jurkat, 18 h
[1] = compound: compound 19 (5-tert-butyl-thalidomide)
[2] = compound: compound 22 (5-morpholino-thalidomide)
[3] = compound: compound 33 (diphenyl IMiD analogue)
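Further: pooled lentiviral library of zinc finger degron-EGFP fusions in mCherry-positive Jurkat cells, FACS-sorted after compound exposure, with degron abundance counted by next-generation sequencing.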

Sequence	log2 fold change of degron read counts [1]	log2 fold change of degron read counts [2]	log2 fold change of degron read counts [3]	log2 fold change of degron read counts (compound: thalidomide)
B1	-1.39	-1.65	-1.27	-1.01
B2	-0.327	0.0883	0.985	1.57
B3	-1.62	-1.63	-0.882	-0.692
B4	-1.93	-2.68	-2.74	-1.97
B5	-0.253	1.93	-0.152	2.45
B6	2.65	2.05	0.122	2.09
B7	0.535	3	0.562	3.44
B8	-0.0561	0.0581	0.821	0.888
B9	0.0311	2.04	-0.046	2.35
B10	3.43	1.44	-1.12	0.992
B11	-1.16	1.71	-0.442	3.26
B12	1.97	2.19	-0.298	-0.655
B13	2.33	1.67	-0.456	1.28
B14	-1.58	-1.36	-0.574	-0.374
B15	2.07	0.6	-1.08	0.72
B16	3.59	1.76	-0.616	1.31
B17	1.34	1.28	0.648	-0.594
B18	-2.53	-3	-2.84	-2.82
B19	-3.07	-2.98	-2.46	-1.94
B20	-1.27	-0.646	-0.114	0.571
B21	0.953	1.36	-0.00384	-1.88
B22	-2.34	-1.7	-0.347	0.492
B23	-2.11	-2.38	-0.483	-1.05
B24	-0.704	0.123	0.417	0.809
B25	2.6	2.09	-0.0644	0.674
B26	2.94	3.43	1.1	0.827
B27	-0.567	-0.255	-1.24	-2.4
B28	0.883	-0.0159	-0.896	-0.557
